According to PubChem BioAssay AID624098 (National Center for Advancing Translational Sciences (NCATS), 2012):
Results filed as inconclusive are left out. The source made the active and inactive calls.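 Rule for the calls: active = immobility above 50% at 10 µM after 1 hour; inconclusive = immobility from 15% to 50% at 1 hour; inactive = immobility below 15%.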

Assay: Assay for General Anesthetic Phenotype in Xenopus Tadpoles
Details: startle-response immobility, 1 h, at 10 µM, stronger effect = higher value
Text: Anesthetic development has remained a largely empirical process. There are growing concerns about the cognitive effects of known general anesthetics and acceleration of the onset of neurodegenerative disease. The compounds' toxicity and multiple specific binding targets in the mammalian brain [4] has made them less attractive as drug leads. This assay was designed for the in vivo follow-up testing of compounds in tadpoles. References: [1] S.L. Bianchi, T. Tran, C. Liu, S. Lin, Y. Li, J.M. Keller, R.G. Eckenhoff, and M.F. Eckenhoff, Brain and behavior changes in 12-month-old Tg2576 and nontransgenic mice exposed to anesthetics. Neurobiol Aging 29 (2008) 1002-10. Z. Xie, Y. Dong, U. Maeda, R.D. Moir, W. Xia, D.J. Culley, G. Crosby, and R.E. Tanzi, The inhalation anesthetic isoflurane induces a vicious cycle of apoptosis and amyloid beta-protein accumulation. J Neurosci 27 (2007) 1247-54. P. Honegger, and J.M. Matthieu, Selective toxicity of the general anesthetic propofol for GABAergic neurons in rat brain cell cultures. J Neurosci Res 45 (1996) 631-6. M.F. Eckenhoff, K. Chan, and R.G. Eckenhoff, Multiple specific binding targets for inhaled anesthetics in the mammalian brain. J Pharmacol Exp Ther 300 (2002) 172-9. C.A. Butts, J. Xi, G. Brannigan, A.A. Saad, S.P. Venkatachalan, R.A. Pearce, M.L. Klein, R.G. Eckenhoff, and I.J. Dmochowski, Identification of a fluorescent general anesthetic, 1-aminoanthracene. Proc Natl Acad Sci U S A 106 (2009) 6501-6. W.A. Lea, J. Xi, A. Jadhav, L. Lu, C.P. Austin, A. Simeonov, and R.G. Eckenhoff, A high-throughput approach for identification of novel general anesthetics. PLoS One 4 (2009) e7150.
Pre-limb bud Xenopus tadpoles were obtained in large batches from Nasco, Inc. Batches of 10 tadpoles were placed in 20 mm Petri dishes with approximately 20 ml of pond water ("pond water" is approximately a 20-fold dilution of Ringers saline solution). Compounds were added to the pond water from DMSO stock to obtain 100, 10 and 1 microM concentrations. Tadpoles were then incubated with these solutions for 1 hour, and then scored for "anesthesia". Anesthesia in this case is lack of movement in response to a sharp tap on the Petri dish lid, i.e., a lack of startle response. This correlates well to the loss of righting reflex in rodents and the loss of consciousness in humans. The pond water is then changed, and the return of a startle response is monitored for 24 hours. Immobility at 24 hours is considered death.

| SMILES | immobility |
| --- | --- |
| Cc1ccc(=O)n(CC(=O)NCCc2ccccc2)n1 | 5% (inactive) |
| Cc1ccc(-c2ccc(=O)n(CC(=O)NCCc3ccccc3)n2)cc1 | 90% (active) |
| CC(C)Oc1ccc(-c2ccc(=O)n(CC(=O)NCCc3ccccc3)n2)cc1 | 95% (active) |
| O=C(Cn1nc(-c2ccc(OC(F)(F)F)cc2)ccc1=O)NCCc1ccccc1 | 80% (active) |
| CN(C)c1ccc(-c2ccc(=O)n(CC(=O)NCCc3ccccc3)n2)cc1 | 0% (inactive) |
| COc1ccccc1-c1ccc(=O)n(CC(=O)NCCc2ccccc2)n1 | 5% (inactive) |
| CCCCc1ccc(-c2ccc(=O)n(CC(=O)NCCc3ccccc3)n2)cc1 | 5% (inactive) |
| COc1ccc(-c2ccc(=O)n(CC(=O)NCCc3ccccc3)n2)cc1OC | 10% (inactive) |
| O=C(Cn1nc(C2CC2)ccc1=O)NCCc1ccccc1 | 0% (inactive) |
| O=C(Cn1nc(-c2ccc(C(F)(F)F)cc2)ccc1=O)NCCc1ccccc1 | 0% (inactive) |
| O=C(Cn1nc(-c2ccc3c(c2)OCO3)ccc1=O)NCCc1ccccc1 | 0% (inactive) |
| O=C(Cn1nc(-c2ccncc2)ccc1=O)NCCc1ccccc1 | 5% (inactive) |
| C[S+](=O)([O-])c1ccc(-c2ccc(=O)n(CC(=O)NCCc3ccccc3)n2)cc1 | 5% (inactive) |
| CC(C)(C)c1ccc(-c2ccc(=O)n(CC(=O)NCCc3ccccc3)n2)cc1 | 90% (active) |
| Cc1ccc(-c2ccc(=O)n(CC(=O)NCCc3ccccc3)n2)cn1 | 0% (inactive) |
| CC(C)COc1ccc(-c2ccc(=O)n(CC(=O)NCCc3ccccc3)n2)cc1 | 100% (active) |
| Cc1ccccc1-c1ccc(=O)n(CC(=O)NCCc2ccccc2)n1 | 0% (inactive) |
| COc1ccc(-c2ccc(=O)n(CC(=O)NCCc3ccccc3)n2)cc1 | 75% (active) |
| O=C(Cn1nc(-c2ccc(F)cc2)ccc1=O)NCCc1ccccc1 | 5% (inactive) |
| N#Cc1ccc(-c2ccc(=O)n(CC(=O)NCCc3ccccc3)n2)cc1 | 0% (inactive) |

Same assay, conditions: startle-response immobility, 1 h, measured here: 24 h immobility, toxicity/death, at 10 µM

| SMILES | immobility [%] |
| --- | --- |
| Cc1ccc(=O)n(CC(=O)NCCc2ccccc2)n1 | 15 |
| Cc1ccc(-c2ccc(=O)n(CC(=O)NCCc3ccccc3)n2)cc1 | 0 |
| CC(C)Oc1ccc(-c2ccc(=O)n(CC(=O)NCCc3ccccc3)n2)cc1 | 5 |
| O=C(Cn1nc(-c2ccc(OC(F)(F)F)cc2)ccc1=O)NCCc1ccccc1 | 10 |
| CN(C)c1ccc(-c2ccc(=O)n(CC(=O)NCCc3ccccc3)n2)cc1 | 10 |
| COc1ccccc1-c1ccc(=O)n(CC(=O)NCCc2ccccc2)n1 | 15 |
| CCCCc1ccc(-c2ccc(=O)n(CC(=O)NCCc3ccccc3)n2)cc1 | 5 |
| COc1ccc(-c2ccc(=O)n(CC(=O)NCCc3ccccc3)n2)cc1OC | 15 |
| O=C(Cn1nc(C2CC2)ccc1=O)NCCc1ccccc1 | 5 |
| O=C(Cn1nc(-c2ccc(C(F)(F)F)cc2)ccc1=O)NCCc1ccccc1 | 5 |
| O=C(Cn1nc(-c2ccc3c(c2)OCO3)ccc1=O)NCCc1ccccc1 | 0 |
| O=C(Cn1nc(-c2ccncc2)ccc1=O)NCCc1ccccc1 | 10 |
| C[S+](=O)([O-])c1ccc(-c2ccc(=O)n(CC(=O)NCCc3ccccc3)n2)cc1 | 5 |
| CC(C)(C)c1ccc(-c2ccc(=O)n(CC(=O)NCCc3ccccc3)n2)cc1 | 10 |
| Cc1ccc(-c2ccc(=O)n(CC(=O)NCCc3ccccc3)n2)cn1 | 0 |
| CC(C)COc1ccc(-c2ccc(=O)n(CC(=O)NCCc3ccccc3)n2)cc1 | 0 |
| Cc1ccccc1-c1ccc(=O)n(CC(=O)NCCc2ccccc2)n1 | 10 |
| COc1ccc(-c2ccc(=O)n(CC(=O)NCCc3ccccc3)n2)cc1 | 5 |
| O=C(Cn1nc(-c2ccc(F)cc2)ccc1=O)NCCc1ccccc1 | 0 |
| N#Cc1ccc(-c2ccc(=O)n(CC(=O)NCCc3ccccc3)n2)cc1 | 5 |
